Only some compounds are listed: those with a hit (about 2.2% of all), similar ones and a draw of the others.
APP 5UTR inh: APP translation inhibition; SH-SY5Y APP 5'UTR-luciferase reporter, luminescence; inhibition, % at 2 µM; 190,000 compounds, 0.82% hits; AID 1285;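 active = inhibition above a set limit, derived from the sample mean plus 3 SD, cut at about 45% in these data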
Ba/F3 V617F tox: loss of viability in JAK2V617F-driven Ba/F3 cells; 220,000 compounds, 1.1% hits; inhibition, % at 5.6 µM; Ba/F3 EpoR-JAK2V617F viability, ATP luminescence;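 active = inhibition above the campaign mean plus 3 SD over all tested compounds, cut at about 24% in these data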;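 note: cytokine-independent growth of Ba/F3 cells driven by EpoR plus mutant JAK2; 0% = DMSO-treated cells and 100% = JAK inhibitor I control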
KLF5 inh: inhibitors of KLF5 expression; DLD-1 KLF5 promoter-luciferase reporter, luminescence; inhibition, % at 5 µM; 290,000 compounds, 0.23% hits; AID 1700;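 active = inhibition above a per-plate limit of that plate's mean compound inhibition plus 3 SD, cut at about 60% in these data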;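 note: 0% = DMSO wells and 100% = LY294002 at 200 µM; higher means less KLF5 promoter-driven luciferase light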
BaF3 parental: reduces parental Ba/F3 cell viability, JAK2V617F counter-screen | CellTiter-Glo ATP luminescence | inhibition, % at 5.6 µM | 220,000 compounds, 1.1% hits | AID 1486;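 active = inhibition above a per-campaign cutoff, the mean inhibition of all tested compounds plus 3 SD, cut at about 27% in these data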;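 note: 0% = DMSO wells and 100% = JAK Inhibitor I control wells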
IEC-6 tox: counter-screen for KLF5 inhibitors: cytotoxicity in IEC-6 cells; IEC-6 cytotoxicity, luminescence viability; inhibition, % at 5 µM; 290,000 compounds, 0.78% hits; AID 1825; in the data active = inhibition above about 22%;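 note: 0% = plate median of test compound wells and 100% = cytotoxic reference compound wells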
aSyn 5UTR inh: MLPCN primary screen, SNCA 5' untranslated region. alpha-synuclein 5'UTR reporter, inhibitor activity. inhibition, % (tested at 7.5 µM). 300,000 compounds, 0.82% hits. AID 1813; in the data active = inhibition above about 60%;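 note: H4 neuroglioblastoma cells stably carrying SNCA 5'UTR luciferase fusion; 0% = DMSO wells and 100% = positive control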
Starred values were filed as active, the others as inactive.

Results for COc1cc2cc(/C=C/C(=O)c3ccco3)c(Cl)nc2cc1OC ?
APP 5UTR inh: 50.1*; Ba/F3 V617F tox: 2.4; KLF5 inh: -27.1; BaF3 parental: 4.6; IEC-6 tox: -1.9; aSyn 5UTR inh: 6.2

Results for N/C(=N\NC(=O)c1sccc1OCc1ccc(Cl)cc1Cl)c1ccccn1 ?
APP 5UTR inh: 61.5*; Ba/F3 V617F tox: -1.2; KLF5 inh: -14.0; BaF3 parental: 2.3; IEC-6 tox: 5.4; aSyn 5UTR inh: 51.7

What do the screens show for `COc1ccc(C(CNC(=O)c2ccc3c(c2)OCCO3)N(C)C)cc1` (stereo not given)?
KLF5 inh: -29.8; IEC-6 tox: 2.9; aSyn 5UTR inh: -27.0

Results for COc1ccc(S(=O)(=O)N2CC(C)N(C(=O)N(C)C)C2C(C)C)cc1 (stereo not given) ?
KLF5 inh: 10.5; IEC-6 tox: -12.3; aSyn 5UTR inh: -0.8

How did COc1ccc(C(=O)Oc2ccc3c(c2)OCO3)cc1OC do in these assays?
APP 5UTR inh: -20.6; Ba/F3 V617F tox: 6.4; KLF5 inh: -6.0; BaF3 parental: 2.8; IEC-6 tox: 4.1; aSyn 5UTR inh: -59.5

Results for O=C1c2ccccc2S(=O)(=O)N1Cc1nc2ccccc2s1 ?
APP 5UTR inh: 8.0; Ba/F3 V617F tox: 1.9; KLF5 inh: -8.7; BaF3 parental: 3.6; IEC-6 tox: 6.3; aSyn 5UTR inh: 111.7*

Results for Cc1ccsc1/C=N/NC(=O)c1ccncc1 ?
APP 5UTR inh: -3.2; Ba/F3 V617F tox: 1.4; KLF5 inh: 6.8; BaF3 parental: 1.7; IEC-6 tox: 1.1; aSyn 5UTR inh: -25.2

What do the screens show for `CC[n+]1c(C)cc2c(sc3ccccc32)c1C`?
APP 5UTR inh: 4.4; Ba/F3 V617F tox: 87.7*; KLF5 inh: -36.5; BaF3 parental: 70.7*; IEC-6 tox: 0.5

Results for Cc1ccc(Nc2cc(C(=O)NCCCN3CCOCC3)c3ccccc3n2)cc1C ?
KLF5 inh: -50.1; IEC-6 tox: 6.7; aSyn 5UTR inh: -48.5

How did O=C(c1cnn2c(C(F)F)cc(-c3ccccc3)nc12)N1CCc2ccccc21 do in these assays?
APP 5UTR inh: -24.7; Ba/F3 V617F tox: 2.8; KLF5 inh: -8.3; BaF3 parental: 4.4; IEC-6 tox: -1.4; aSyn 5UTR inh: 0.9

Results for CCCCCOC(=O)C1=C(C)NC(=O)NC1c1ccc(OC)cc1 (stereo not given) ?
KLF5 inh: -34.4; IEC-6 tox: -3.1; aSyn 5UTR inh: 18.7

How did O=S(=O)(Cc1ccc(Cl)cc1)NCc1ccc2c(c1)OCO2 do in these assays?
KLF5 inh: -4.2; IEC-6 tox: -3.4; aSyn 5UTR inh: 4.0

What do the screens show for `Cc1c(/N=C(\[O-])Nc2ccc(Br)cc2)sn[n+]1C`?
Ba/F3 V617F tox: 3.5; KLF5 inh: -120.5; BaF3 parental: 0.8; IEC-6 tox: 0.8; aSyn 5UTR inh: 89.3*

What do the screens show for `COc1ccc(/C=C/C(=O)OC(C)CN2CCCCC2)cc1` (stereo not given)?
KLF5 inh: -3.4; IEC-6 tox: 1.4; aSyn 5UTR inh: 3.2

Results for Cc1ccc(-n2ncc3c(NCCCN4CCCC4=O)ncnc32)c(C)c1 ?
APP 5UTR inh: 1.8; Ba/F3 V617F tox: 0.7; KLF5 inh: -9.9; BaF3 parental: 47.1*; IEC-6 tox: -4.6; aSyn 5UTR inh: -12.0

Results for O=C(CCSc1nc2ccccc2s1)N/N=C/c1c(O)ccc2ccccc12 ?
APP 5UTR inh: 52.5*; Ba/F3 V617F tox: 1.4; KLF5 inh: -10.8; BaF3 parental: 3.7; IEC-6 tox: 1.5; aSyn 5UTR inh: 65.9*

What do the screens show for `COCC(C)NC(=O)NC(=O)c1ccc(Cl)cc1` (stereo not given)?
APP 5UTR inh: 1.0; Ba/F3 V617F tox: -0.5; KLF5 inh: -9.4; BaF3 parental: 4.2; IEC-6 tox: -13.2; aSyn 5UTR inh: -15.8

Results for COc1cc(C(=O)ON=C2C=C(C)C(=O)C(C)=C2)cc(OC)c1OC ?
APP 5UTR inh: 14.9; Ba/F3 V617F tox: 1.2; KLF5 inh: -15.8; BaF3 parental: 0.7; IEC-6 tox: 7.6; aSyn 5UTR inh: -3.1

What do the screens show for `CCn1ccnc1CN1CCCCC1C(=O)Nc1ccc(Oc2cccnc2)cc1` (stereo not given)?
KLF5 inh: 1.7; IEC-6 tox: 9.3; aSyn 5UTR inh: -43.1

Results for Cc1ccc2nc(NC(=O)CCCC(=O)O)sc2c1 ?
APP 5UTR inh: 60.0*; Ba/F3 V617F tox: 2.5; KLF5 inh: 8.7; BaF3 parental: 1.8; IEC-6 tox: -3.0; aSyn 5UTR inh: 102.2*

Results for CCN(CC1COc2ccccc2O1)C(=S)Nc1ccc(F)cc1 (stereo not given) ?
APP 5UTR inh: -8.8; Ba/F3 V617F tox: 33.9*; KLF5 inh: -25.4; BaF3 parental: 31.1*; IEC-6 tox: -8.5; aSyn 5UTR inh: 5.8

Results for O=C1OC(/C(=C\Nc2ccc(F)cc2F)[N+](=O)[O-])c2ccccc21 (stereo not given) ?
APP 5UTR inh: 5.4; Ba/F3 V617F tox: 0.8; KLF5 inh: -20.3; BaF3 parental: 3.2; IEC-6 tox: -2.2; aSyn 5UTR inh: -41.5

Screens (PubChem)
